The values that follow come from PubChem BioAssay.

Assay [1] in a line: viability loss in pontine glioma line – cell-based, SU-DIPG-XIII, MIPE4.0, CellTiter-Glo, qHTS, dose response (AID 1347061; cut-off not given, nearly all actives have AC50 up to about 37 µM;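 note: cells exposed to compound for 48 hours before readout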). To be noted: CellTiter-Glo ATP luminescence. On the technique in general: ATP-based viability assays read luminescence as a measure of living cells.
The nature of assay [2]: viability loss in pontine glioma line – cell-based, JHH-DIPG-1, MIPE4.0, CellTiter-Glo, qHTS, dose response (AID 1347062; cut-off not given, nearly all actives have AC50 up to about 27 µM;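 for AC50: cells exposed to compound for two days before readout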). The note with it: JHH-DIPG-1 viability, CellTiter-Glo ATP luminescence.
Assay [3] can be described thus: growth inhibition of DIPG cells – cell-based, MIPE4.0 library, CellTiter-Glo luminescence, qHTS (AID 1347066; cut-off not given, nearly all actives have AC50 up to about 30 µM;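 note: cells exposed to compound for 48 hours before readout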). The note with it: SU-DIPG-VI viability, CellTiter-Glo ATP luminescence.
Assay [4] can be described thus: viability loss in pontine glioma line – cell-based, SU-DIPG-XXV, MIPE5.0, CellTiter-Glo, qHTS, dose response (AID 1347065; cut-off not given, nearly all actives have AC50 up to about 26 µM;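 note: cells exposed to compound for 48 hours before ATP readout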). To be noted: CellTiter-Glo ATP luminescence.
Assay [5] is described as follows: growth inhibition of DIPG cells – cell-based, MIPE5.0 library, qHTS (AID 1347068; cut-off not given, nearly all actives have IC50 up to about 30 µM;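 for IC50: cells exposed to compound for 48 hours before viability readout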). To be noted: SU-DIPG-XXV viability. A general note: qHTS replaces the single test concentration by a dilution series.
Assay [6] can be described thus: viability loss with induced miR-34 in A549 – imaging, A549 dox-inducible miR-34, nuclei and caspase counts, primary screen (AID 1347080;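 active = compounds whose cell count with miR-34 switched on is under 0.7 times the count with it off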). To be noted: A549 miR-34 inducible, Hoechst nuclei count, 48 h.
Assay [7] in a line: compounds altering HSF1 focus formation in cells – imaging, Selleck Cancer Library (AID 1347162; in the data active = plate-normalised HSF1 focus index below about 0.46). To be noted: human cells, HSF1 nuclear foci imaging, at 10 µM; SSMD: measured here: HSF1 foci SSMD mean; cell count: measured here: cell number; plate-normalised HSF1 focus index: stronger effect = lower value.
The nature of assay [8]: MELAS cybrid and Rieske KO viability enhancers – cell-based, MELAS cybrids, Rieske KO mouse fibroblasts, CellTiter-Glo, primary screen (AID 1508586;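 active = mean z-score across replicates of 1.96 or higher in either the MELAS or the Rieske mutant cell line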;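 note: z relative to plate mean and SD of compound and empty wells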). To be noted: low glucose.
Assay [9] in a line: drug combination growth inhibition, ovarian cancer – cell-based, oncology-focused library, rucaparib conditional, profiling panel (AID 1508598). The note with it: patient-derived ovarian cancer cells, CellTiter-Glo viability, 144 h, stronger effect = lower value.
Assay [10] is described as follows: JHH-DIPG-1 glioma cell viability, MIPE5.0 library, CellTiter-Glo luminescence, qHTS (AID 1347067; cut-off not given, nearly all actives have AC50 up to about 26 µM;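 note: cells exposed to compound for 48 hours before readout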). To be noted: JHH-DIPG-1 glioma viability, CellTiter-Glo ATP luminescence.
Setting [11] is: stronger effect = lower value, cell number ratio, induced over uninduced.
Setting [12] is: measured here: relative caspase fold change +Dox/-Dox.
The mark [13] stands for this setting: measured here: total cells with miR-34 induction, stronger effect = lower value.
Setting [14] is: measured here: total cells without miR-34 induction.

Several values for one entry are separate records, joined by “and”; a condition that tells them apart may be missing. Equal values may be shown once. Inconclusive results are not listed. Activity calls are given as the source filed them.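 Rule for the calls, unless noted: active = normalized viability below 100% at a tested concentration; inactive = the rest.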

As a reminder, the AC50 is the concentration giving half of the maximal activity seen. As to `O=c1c(-c2ccc(O)cc2)coc2cc(OC3O[C@H](CO)[C@@H](O)[C@H](O)[C@H]3O)cc(O)c12` (some centres not stated), in assay [1], the AC50 is 20.9 µM (active). The call in [2] and in [3] was inactive.
On to `O=C(OCC#CCSc1nnc(-c2cccc3ccccc23)o1)c1cc2ccccc2s1`, for which the compound was classed as inactive in [1], in assay [2] and in [3].
As a reminder, the IC50 is the point on the concentration scale where inhibition reaches its midpoint. In the case of `O=C(NCc1ccccc1)[C@H](Cc1ccccc1)NC(=O)[C@H]1O[C@@H]1C(=O)NCCc1ccc(O)cc1`, the outcome in assay [1], in [2], in assay [4] and in assay [3] was inactive. Further, the IC50 in assay [5] was 18.6 µM (active).
By viability is commonly meant a read-out of living cells in per cent, often relative to untreated cells. Turning to `Cc1cnc(-c2cnc(NCCNc3ccc(C#N)cn3)nc2-c2ccc(Cl)cc2Cl)[nH]1`, the compound was called inactive in assay [1], in [2], in assay [4] and in assay [5]. In addition, the fold change in assay [6] (setting [11]) is 0.776 (inactive); in [6] (setting [12]), 0.884. The cell count in assay [6] (setting [13]) was found to be 2900; in assay [6] (setting [14]) it was 3740; in assay [7] it was 7270. Besides, the SSMD in assay [7] is -0.145. In [7], the plate-normalised HSF1 focus index was 0.999 (inactive). Also, the z-score was -0.0957 (inactive) in assay [8] (MELAS cybrid survival, CellTiter-Glo 48 h, stronger effect = higher value) and -0.0886 in assay [8] (Rieske KO mouse fibroblast survival, CellTiter-Glo 72 h). For the same compound, the viability was 111% (inactive) in assay [9] (at 0.000305 µM, OCI-C5x cells, with rucaparib 10 µM, 100% = cells with rucaparib alone); 124% (inactive) in assay [9] (at 0.000305 µM, OCI-C5x cells, without rucaparib); 101% (inactive) in assay [9] (at 0.000305 µM, OCI-P5x cells, with rucaparib 20 µM, 100% = cells with rucaparib alone); 106% (inactive) in [9] (at 0.000305 µM, OCI-P5x cells, without rucaparib); 108% (inactive) in [9] (at 0.00122 µM, OCI-C5x cells, with rucaparib 10 µM, 100% = cells with rucaparib alone); 122% (inactive) in [9] (at 0.00122 µM, OCI-C5x cells, without rucaparib). Also, the viability in [9] (at 0.00122 µM, OCI-P5x cells, with rucaparib 20 µM, 100% = cells with rucaparib alone) was 101% (inactive); in assay [9] (at 0.00122 µM, OCI-P5x cells, without rucaparib), 106% (inactive); in assay [9] (at 0.00488 µM, OCI-C5x cells, with rucaparib 10 µM, 100% = cells with rucaparib alone) it was 118% (inactive); in assay [9] (at 0.00488 µM, OCI-C5x cells, without rucaparib), 114% (inactive); in assay [9] (at 0.00488 µM, OCI-P5x cells, with rucaparib 20 µM, 100% = cells with rucaparib alone) it was 98% (active); in assay [9] (at 0.00488 µM, OCI-P5x cells, without rucaparib) it was 99% (active). The viability is 126% (inactive) in assay [9] (at 0.0195 µM, OCI-C5x cells, with rucaparib 10 µM, 100% = cells with rucaparib alone); 129% (inactive) in assay [9] (at 0.0195 µM, OCI-C5x cells, without rucaparib); 88.1% (active) in assay [9] (at 0.0195 µM, OCI-P5x cells, with rucaparib 20 µM, 100% = cells with rucaparib alone); 102% (inactive) in [9] (at 0.0195 µM, OCI-P5x cells, without rucaparib); 113% (inactive) in [9] (at 0.0781 µM, OCI-C5x cells, with rucaparib 10 µM, 100% = cells with rucaparib alone); 116% (inactive) in assay [9] (at 0.0781 µM, OCI-C5x cells, without rucaparib). Further, the viability in [9] (at 0.0781 µM, OCI-P5x cells, with rucaparib 20 µM, 100% = cells with rucaparib alone) is 102% (inactive); in [9] (at 0.0781 µM, OCI-P5x cells, without rucaparib), 99.7% (active); in assay [9] (at 0.313 µM, OCI-C5x cells, with rucaparib 10 µM, 100% = cells with rucaparib alone) it was 127% (inactive); in assay [9] (at 0.313 µM, OCI-C5x cells, without rucaparib), 127% (inactive); in assay [9] (at 0.313 µM, OCI-P5x cells, with rucaparib 20 µM, 100% = cells with rucaparib alone) it was 93.1% (active); in assay [9] (at 0.313 µM, OCI-P5x cells, without rucaparib), 99.5% (active). Also, the viability in [9] (at 1.25 µM, OCI-C5x cells, with rucaparib 10 µM, 100% = cells with rucaparib alone) was 121% (inactive); in assay [9] (at 1.25 µM, OCI-C5x cells, without rucaparib) it was 115% (inactive); in assay [9] (at 1.25 µM, OCI-P5x cells, with rucaparib 20 µM, 100% = cells with rucaparib alone), 93.8% (active); in [9] (at 1.25 µM, OCI-P5x cells, without rucaparib), 91.8% (active); in [9] (at 5 µM, OCI-C5x cells, with rucaparib 10 µM, 100% = cells with rucaparib alone) it was 80.9% (active); in assay [9] (at 5 µM, OCI-C5x cells, without rucaparib) it was 133% (inactive). Further, the viability in assay [9] (at 5 µM, OCI-P5x cells, with rucaparib 20 µM, 100% = cells with rucaparib alone) was 58.5% (active); in assay [9] (at 5 µM, OCI-P5x cells, without rucaparib), 78% (active).
Turning to `OCc1ccc(-c2nn(Cc3ccccc3)c3ccccc23)o1`, the result in assay [1], in assay [2], in assay [3] and in assay [5] was inactive. For the same compound, the AC50 in assay [10] was 23.5 µM (active). Besides, the fold change in assay [6] (setting [11]) is 0.905 (inactive) and 0.927 (inactive) and 0.926 (inactive); in assay [6] (setting [12]), 1.2 and 0.954 and 0.941. For the same compound, the cell count was 5070 and 1870 and 4400 in [6] (setting [13]); 5600 and 2020 and 4750 in assay [6] (setting [14]).
Consider `CC1(C)OC2CC3C4CC(F)C5=CC(=O)C=CC5(C)C4C(O)CC3(C)[C@]2(C(=O)CO)O1` (some centres not stated), for which the compound was called inactive in assay [1], in assay [2] and in assay [3].
On to `CN(C)/[N+]([O-])=N/Oc1cc(ON[N+](=O)N2CCN(C(=O)c3cc(Cc4n[nH]c(=O)c5ccccc45)ccc3F)CC2)c([N+](=O)[O-])cc1[N+](=O)[O-]`, for which the values for the AC50 in assay [1] and in assay [2] were 20.9 µM (active) and 13.2 µM (active), respectively. Moreover, the call in [3] was inactive.
Consider `CCCn1c(=O)c2[nH]c(C34CC5CC3C[C@@H](C5)C4)nc2n(CCC)c1=O`, for which the result in [1], in assay [2], in [3] and in assay [5] was inactive.
Turning to `OC[C@H](Cc1ccccc1)Nc1nc(Oc2ccc3c(c2)CCC3)nc2c1ncn2Cc1ccc(-c2ccccc2)cc1`, the call in assay [1], in assay [2], in assay [3] and in [5] was inactive.
As to `Clc1cc(Cl)cc(CNc2ncncc2-c2ccc3c(c2)OCO3)c1`, the compound was classed as inactive in [1], in assay [2] and in [3].
